Among the data in PubChem BioAssay (NCI) are growth inhibition values, retold here.

Molecules are shown by their SMILES. This is part of a sample that, as a whole, favours compounds with a hit. Of some 79,000 tested, about 15% had one in any assay. A number with no mark means an inactive call. Calls of active or inactive are those of the source. Cut-off read from the data, not from the text of the source: active = growth inhibition above about 70%; inactive = the rest.

Assay [1] can be described thus: NCI Yeast Anticancer Drug Screen. Data for the rad50 strain (AID 155).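 Note: 0% = growth of vehicle-only cultures of the same strain.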 The following applies: S. cerevisiae rad50 strain growth inhibition; at 50.0 µM; hits give high values. Put shortly:
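Growth of the mutant yeast was measured after compound exposure and referenced to vehicle-treated cultures.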

Assay [2] in a line: NCI Yeast Anticancer Drug Screen. Data for the mec2-1 strain (AID 157). The following applies: S. cerevisiae mec2-1 strain, at 50.0 µM, hits give high values. Put shortly: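 Cells of the genetically defined mec2-1 yeast strain are incubated with test compound. Inhibition of growth is calculated against vehicle-treated controls.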
Assay [3] in a line: NCI Yeast Anticancer Drug Screen. Data for the sgs1 mgt1 strain (AID 161).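 Note: 0% = growth of cultures given vehicle only.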 The following applies: S. cerevisiae sgs1 mgt1 strain, at 50.0 µM, hits give high values. Put shortly:
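Read-out: growth inhibition vs vehicle controls. Cells: mutant yeast strain deficient in DNA damage repair.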

Assay [4] is described as follows: NCI Yeast Anticancer Drug Screen. Data for the cln2 rad14 strain (AID 165).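 Note: 0% = growth equal to vehicle treated cultures.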 The following applies: S. cerevisiae cln2 rad14 strain, at 50.0 µM, hits give high values. Put shortly:
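The screen exposed genetically defined yeast (cln2 rad14) to test compounds and scored growth inhibition relative to vehicle-treated controls.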

The nature of assay [5]: NCI Yeast Anticancer Drug Screen. Data for the bub3 strain (AID 167). The following applies: S. cerevisiae bub3 mutant strain, at 50.0 µM, hits give high values. The procedure, abridged:
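Whole-cell yeast assay. The mutant strain was incubated with compounds, and growth inhibition was determined by comparison with vehicle-treated cells.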

Assay [6] is described as follows: NCI Yeast Anticancer Drug Screen. Data for the mlh1 rad18 strain (AID 175). The following applies: S. cerevisiae mlh1 rad18 strain growth inhibition; at 50.0 µM; hits give high values. The procedure, abridged: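 Compound-treated yeast growth, normalised to vehicle controls. Strain bears defined DNA repair mutations.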

On to `NNc1ccc([N+](=O)[O-])c2[nH][nH]c(=O)c12`, for which the growth inhibition in assay [1] is 8%; in assay [2] it was 6.5%; in assay [3] it was 27.1%; in assay [4], 11.2%; in assay [5], 31.9%; in assay [6] it was 11.4%.
Regarding `Cc1cc(-c2cscn2)c(O)c([N+](=O)[O-])c1`, the growth inhibition in assay [1] was 3.05%; in assay [2] it was 3.9%; in assay [3] it was 27.2%; in assay [4] it was 12.4%; in assay [5], 1.5%; in assay [6] it was 7.6%.
On to `CCc1cc(C(=O)NN)c2ccccc2n1`, for which the growth inhibition in assay [1] was -17.6%; in assay [2], -14.6%; in assay [3], -10.6%; in assay [4], -18.4%; in assay [5] it was -11.8%; in assay [6] it was 11.5%.
As to `N#Cc1ccc[n+]([O-])c1`, the growth inhibition is -8.8% in assay [1]; -6.1% in assay [2]; 0.05% in assay [3]; -0.7% in assay [4]; 7.65% in assay [5]; -4.6% in assay [6].
For the compound `CCCCCCCCCCCCN=Cc1cc(Cc2ccc(O)c(C=NCCCCCCCCCCCC)c2)ccc1O`, the growth inhibition in assay [1] was 85.7% (active); in assay [2], 80.4% (active); in assay [3], 91.3% (active); in assay [4] it was 84.2% (active); in assay [5] it was 83.7% (active); in assay [6] it was 96% (active).
For the compound `O=P(CCC(CC(F)(F)C(F)(F)C(F)(F)C(F)(F)C(F)(F)C(F)(F)C(F)(F)F)P(=O)(N1CC1)N1CC1)(N1CC1)N1CC1` (configuration not stated), the growth inhibition in assay [1] is 5.1%; in assay [2], 3.5%; in assay [3] it was -1.6%; in assay [4], -5.1%; in assay [5] it was -0.35%; in assay [6], 2.35%.
Regarding `CC1(C)C/C(=C\c2ccc([N+](=O)[O-])cc2)C(=O)c2ccccc21`, the growth inhibition in assay [1] was 80.3% (active); in assay [2], 71.7% (active); in assay [3], 77.5% (active); in assay [4], 40.3%; in assay [5] it was 76.5% (active); in assay [6] it was 89% (active).
Regarding `Cc1no[n+]([O-])c1NC(=O)OCc1ccccc1`, the growth inhibition in assay [1] is -1.8%; in assay [2], -11%; in assay [3], -2.6%; in assay [4], -37.8%; in assay [5] it was -15.3%; in assay [6] it was 6.9%.
For `O=C1CCCC1C(O)(C(F)(F)F)C(F)(F)F` (configuration not stated), the growth inhibition in assay [1] is -24.8%; in assay [2] it was -19.9%; in assay [3], -8.05%; in assay [4], 16.6%; in assay [5], -12%; in assay [6] it was -21.1%.
For `C=CCCCCCCCCC(=O)NCc1cccnc1`, the growth inhibition in assay [1] was 24.4%; in assay [2], 9.15%; in assay [3], 29.6%; in assay [4], 20.1%; in assay [5], 6.8%; in assay [6], 64%.
For `COc1c2c(cc3c1C1(O)Cc4ccc5c(c4C[N+]1(C)CC3)OCO5)OCO2` (configuration not stated), the growth inhibition was 10.8% in assay [1]; 3.05% in assay [2]; -5.3% in assay [3]; -1.15% in assay [4]; -4.25% in assay [5]; -60.8% in assay [6].
Regarding `CN(C)C(=O)C(NCCO)c1ccccc1` (configuration not stated), the growth inhibition in assay [1] is -12.6%; in assay [2], -20.4%; in assay [3] it was -11.2%; in assay [4], -27.8%; in assay [5], 14%; in assay [6] it was 0.3%.
Take `O=C(O)C(CCOc1ccccc1)CCOc1ccccc1`: the growth inhibition in assay [1] was 0.7%; in assay [2] it was -15.2%; in assay [3] it was 3.5%; in assay [4] it was -10.4%; in assay [5] it was -9.15%; in assay [6] it was -26.3%.
Regarding `O=C1NC(C(=O)O)CC1O` (configuration not stated), the growth inhibition in assay [1] is 4.1%; in assay [2], 23.9%; in assay [3], 5.05%; in assay [4] it was 14.2%; in assay [5], 17.9%; in assay [6] it was 17.6%.
With `Cc1c(N)nc(C(CC(N)=O)NCC(N)C(N)=O)nc1C(=O)NC(C(=O)NC(C)C(O)C(C)C(=O)NC(C(=O)NCCc1nc(-c2nc(C(=O)NCCC[S+](C)CC(N)=O)cs2)cs1)C(C)O)C(OC1OC(CO)C(O)C(O)C1OC1OC(CO)C(O)C(OC(N)=O)C1O)c1cnc[nH]1` (configuration not stated), the growth inhibition in assay [1] is 63.9%; in assay [2] it was 58.9%; in assay [3], 71.7% (active); in assay [4], 56.9%; in assay [5], 80% (active); in assay [6], 75.7% (active).
As for `CCCCC(CC)COB(OCC(CC)CCCC)OCC(CC)CCCC` (configuration not stated), the growth inhibition in assay [1] was -41%; in assay [2], -38.3%; in assay [3] it was -22.1%; in assay [4], -0.8%; in assay [5], -23.2%; in assay [6] it was -24.3%.
In the case of `CC1NC(=O)CC(c2ccccc2)N(N=O)C1c1ccccc1` (configuration not stated), the growth inhibition in assay [1] was -53.5%; in assay [2], -3.3%; in assay [3], -4.1%; in assay [4] it was -7%; in assay [5] it was -9.05%; in assay [6] it was 8.65%.
In the case of `S=C(NCN1CCCCC1)NCN1CCCCC1`, the growth inhibition is 9.55% in assay [1]; 9.1% in assay [2]; 4.95% in assay [3]; -50.1% in assay [4]; 23.8% in assay [5]; 33.5% in assay [6].
On to `Cn1/c(=N\N=C2\C=C3CCCCC3(C)CC2)sc2ccccc21` (configuration not stated), for which the growth inhibition was 12.7% in assay [1]; 12.2% in assay [2]; 22.9% in assay [3]; 33.2% in assay [4]; -8.8% in assay [5]; 47.1% in assay [6].
For `CC1=C(c2ccccc2)OS(=O)(=O)CC1N(C)C` (configuration not stated), the growth inhibition is -2.6% in assay [1]; -16.4% in assay [2]; -1.65% in assay [3]; -6.95% in assay [4]; -7.4% in assay [5]; -2.35% in assay [6].
With `COC(OC)C1CC=CCCC1C(=O)O` (configuration not stated), the growth inhibition was 17.1% in assay [1]; 16.8% in assay [2]; 11.7% in assay [3]; -0.4% in assay [4]; 14.2% in assay [5]; -8.65% in assay [6].
`O=[N+]([O-])c1ccc(N/N=C/C2CC=CCC2)c([N+](=O)[O-])c1` (configuration not stated): the growth inhibition in assay [1] is 7%; in assay [2], -6.8%; in assay [3], -8.55%; in assay [4] it was -13.1%; in assay [5], -5.65%; in assay [6] it was 5.25%.
With `COC(=O)C(O)CC1=CC[C@@H]2CC=C[C@H]12` (some centres not stated), the growth inhibition was 27.7% in assay [1]; 1.7% in assay [2]; 13.7% in assay [3]; 3.7% in assay [4]; 27.5% in assay [5]; -7.65% in assay [6].
Regarding `CCCCNC(=O)CC`, the growth inhibition in assay [1] is 3.1%; in assay [2], -11.2%; in assay [3] it was 3%; in assay [4], 4.85%; in assay [5], 14.9%; in assay [6], -1.95%.
On to `O=C(O)C(=Cc1ccc(-c2ccc([N+](=O)[O-])cc2)o1)C(=O)O`, for which the growth inhibition in assay [1] is 6.95%; in assay [2] it was 0.7%; in assay [3] it was -12.8%; in assay [4], 29.9%; in assay [5], 15.8%; in assay [6] it was 12.4%.
`Ic1ccc(Nc2ncnc3sc4c(c23)CCCC4)cc1`: the growth inhibition in assay [1] is 24.2%; in assay [2], -14%; in assay [3], -16.9%; in assay [4], 15.8%; in assay [5] it was 7.25%; in assay [6] it was -7.65%.
Regarding `Oc1c(Br)cc(Br)cc1/C=N/c1nc(-c2ccccc2)cs1`, the growth inhibition in assay [1] was 98.5% (active); in assay [2] it was 92.1% (active); in assay [3], 99% (active); in assay [4] it was 92.5% (active); in assay [5], 97.4% (active); in assay [6], 99% (active).
As for `CC(C)OC(=O)CO`, the growth inhibition in assay [1] is 29.6%; in assay [2] it was 3.55%; in assay [3] it was 14.2%; in assay [4] it was 12.2%; in assay [5] it was 10.5%; in assay [6], 13.2%.
For the compound `CC(C)NCC(O)c1ccc(O)c2ncccc12` (configuration not stated), the growth inhibition is 1.95% in assay [1]; 24.3% in assay [2]; 5.9% in assay [3]; 5.15% in assay [4]; -22.1% in assay [5]; -7.15% in assay [6].
Consider `COc1ccc2cc1Oc1ccc(cc1)CC1c3c(cc(OC)c4c3Oc3cc5c(cc3O4)CCNC5C2)CCN1C` (configuration not stated), for which the growth inhibition was -15.9% in assay [1]; -31.6% in assay [2]; -12.2% in assay [3]; -1.1% in assay [4]; -38.8% in assay [5]; -25.1% in assay [6].
As to `COC(=O)/C=C(\C(=O)c1ccccc1)c1ccccc1`, the growth inhibition in assay [1] was 6.05%; in assay [2] it was 4.25%; in assay [3], -4.1%; in assay [4] it was 8.95%; in assay [5] it was 0.3%; in assay [6], 11.9%.
Regarding `CCOC(=O)c1ccc(NC(=O)Nc2cc(Cl)ncn2)cc1`, the growth inhibition in assay [1] is 10.1%; in assay [2], -6.55%; in assay [3], 9.15%; in assay [4] it was -22.9%; in assay [5] it was 10.3%; in assay [6], -6.15%.
Take `Cc1ccc(Nc2nc3ccccc3nc2NS(=O)(=O)c2ccc(N)cc2)cc1`: the growth inhibition in assay [1] is 20.2%; in assay [2], 11.8%; in assay [3], 13.3%; in assay [4] it was 5.85%; in assay [5], 7.45%; in assay [6] it was -4.2%.
On to `CCCCCCC(/C=N/Nc1ccccn1)=C\c1ccccc1`, for which the growth inhibition in assay [1] is -5.05%; in assay [2], -0.95%; in assay [3] it was 2.55%; in assay [4] it was -7.6%; in assay [5] it was -4.1%; in assay [6], -21.9%.
In the case of `Cc1c(N=Nc2cccc(F)c2)c(-c2ccccc2)nn1C(=S)S`, the growth inhibition in assay [1] is 20.2%; in assay [2] it was 5.25%; in assay [3], 11.7%; in assay [4], 15.9%; in assay [5] it was 26.8%; in assay [6], 16.7%.
As for `Cc1ccc(NC(=O)/C=C2\CONC(c3ccccc3)=N2)cc1`, the growth inhibition in assay [1] was -10.1%; in assay [2] it was -5.7%; in assay [3] it was -8.3%; in assay [4] it was -15.2%; in assay [5], -6.9%; in assay [6], 1.75%.
For the compound `O=c1[nH]nc(S(=O)(=O)NC2CCCCC2)c(=O)[nH]1`, the growth inhibition in assay [1] was 12.6%; in assay [2] it was -13.1%; in assay [3], -7.3%; in assay [4], -20.9%; in assay [5], 2.65%; in assay [6], 5.6%.
